Results on 16 molecules are retold here after PubChem BioAssay (EPA / NIEHS).

Assay [1] is described as follows: CCTE_Shafer_MEA_dev_active_electrodes_number: CCTE's Neural Network Formation Assay for Number of Active Electrodes, Shafer Lab (AID 2284040; active = hit-call score of the fitted dose curve at least 0.9, where 1 is the maximum;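 as to AC50: potency for loss of active electrodes versus DMSO so lower counts are hits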). Put shortly: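 Primary rat cortical neurons on 16-electrode MEA wells, exposed from day 0 through day 12 with compound renewed at DIV 5 and 9 feeds. Active electrodes (mean firing ≥5 spikes/min) counted at DIV 5, 7, 9, 12; trapezoidal AUC across days, loss-of-signal versus DMSO.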

The nature of assay [2]: CCTE_Shafer_MEA_dev_burst_rate: CCTE's Neural Network Formation Assay for Burst Rate, Shafer Lab (AID 2284042).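 As to AC50: potency for loss of burst rate below DMSO control.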 An outline of the steps: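 Rat primary cortical cultures on PEI/laminin MEA; compound from plating, re-dosed at DIV 5, 9 media change. Single-electrode bursts/recording length, well mean of active electrodes; AUC over DIV 5–12 recordings; loss-of-signal vs DMSO.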

Assay [3] can be described thus: CCTE_Shafer_MEA_dev_bursting_electrodes_number: CCTE's Neural Network Formation Assay for Number of Bursting Electrodes, Shafer Lab (AID 2284043; active = hit-call score of the fitted dose curve at least 0.9, where 1 is the maximum;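 as to AC50: potency is for loss of bursting electrodes relative to DMSO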). An outline of the steps:
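Read-out is the per-well number of electrodes bursting at least once every 2 minutes, recorded on days 5, 7, 9 and 12 and collapsed by trapezoidal area under the curve. Cultures were primary rat cortical neurons on MEA plates, treated continuously from plating.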

The nature of assay [4]: CCTE_Shafer_MEA_dev_per_burst_interspike_interval: CCTE's Neural Network Formation Assay for Burst Interspike Interval, Shafer Lab (AID 2284044).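 Also: mean spike spacing inside bursts as AUC over recordings on days 5 7 9 12.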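 As to AC50: potency for a decrease of within-burst interspike interval below DMSO level.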 An outline of the steps: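 Neurons from rat cortex plated onto PEI-coated MEA wells with laminin […] at 1.5 x 10^5 cells/well, then treated from day 0. Media and compound fully replaced on DIV 5 and 9. Extracellular spontaneous firing recorded four times; interspike interval per burst summarised as AUC.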

A short description of assay [5]: CCTE_Shafer_MEA_dev_burst_duration_mean: CCTE's Neural Network Formation Assay for Mean Burst Duration, Shafer Lab (AID 2284045).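 As to AC50: curve fitted for loss meaning shorter burst duration than DMSO.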 An outline of the steps:
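Read-out: average first-to-last-spike interval within single-electrode bursts, averaged over bursting electrodes per well, then summarised as area under the curve across days 5, 7, 9 and 12. Developing rat cortical networks were exposed from day 0.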

A short description of assay [6]: CCTE_Shafer_MEA_dev_interburst_interval_mean: CCTE's Neural Network Formation Assay for Mean Interburst Interval, Shafer Lab (AID 2284046).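 Also: well-mean interburst interval of bursting electrodes as AUC over four recording days; curve fitted for decrease in interburst interval relative to DMSO.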 An outline of the steps:
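Rat cortical neurons, 1.5 x 10^5 cells/well, 48-well MEA; compound from day 0 through DIV 12, media and treatment renewed DIV 5/9. Recordings DIV 5, 7, 9, 12; well-mean interburst interval → trapezoidal AUC, loss direction vs DMSO.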

For assay [7], the target named is Estrogen receptor (Homo sapiens) (UniProt P03372). Briefly: CCTE_Deisenroth_AIME_384WELL_LUC_Inactive: CCTE's 384-well Estrogen Receptor Transactivation Assay without AIME metabolic competence (ERTA luciferase; metabolism negative), Deisenroth Lab (AID 2284038; active = hit-call score of the fitted dose curve at least 0.9, where 1 is the maximum;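 also: hits raise estrogen receptor luciferase signal so potencies reflect agonists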). Put shortly: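 Metabolism-negative mode: chemicals (10-point, 0.002–200 uM) held 2 h with alginate-water microspheres, then conditioned medium applied to VM7Luc4E2 cells for 24 h. Luciferase induction referenced to 17beta-estradiol.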
Estrogen receptor (Homo sapiens), sequence (P03372 whole entry, looked up): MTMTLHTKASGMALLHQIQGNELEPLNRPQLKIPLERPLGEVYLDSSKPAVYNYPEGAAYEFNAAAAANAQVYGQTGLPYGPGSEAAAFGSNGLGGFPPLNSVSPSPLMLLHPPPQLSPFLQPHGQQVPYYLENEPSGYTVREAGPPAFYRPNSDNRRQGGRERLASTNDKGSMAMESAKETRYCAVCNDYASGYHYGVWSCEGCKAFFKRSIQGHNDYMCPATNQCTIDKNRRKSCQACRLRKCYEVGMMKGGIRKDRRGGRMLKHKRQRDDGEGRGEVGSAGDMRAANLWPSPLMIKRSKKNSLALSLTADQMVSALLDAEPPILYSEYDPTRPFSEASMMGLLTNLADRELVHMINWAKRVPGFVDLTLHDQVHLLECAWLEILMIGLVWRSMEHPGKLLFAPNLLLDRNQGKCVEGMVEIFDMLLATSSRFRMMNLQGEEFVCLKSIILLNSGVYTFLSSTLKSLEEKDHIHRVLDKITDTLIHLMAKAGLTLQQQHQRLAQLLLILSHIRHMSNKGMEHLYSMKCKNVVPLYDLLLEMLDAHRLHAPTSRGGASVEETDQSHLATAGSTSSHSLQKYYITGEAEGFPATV

Assay [8] has the same target. Nature of the assay: CCTE_Deisenroth_AIME_384WELL_LUC_Shift: CCTE's 384-well Estrogen Receptor Transactivation Assay with AIME metabolic competence data shift (ERTA luciferase; difference in metabolism positive and negative), Deisenroth Lab (AID 2284041).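 Also: shift is response with S9 minus without S9 so positive means metabolism raised ER signal.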 An outline of the steps:
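Test chemicals (0.002–200 uM, 10-point) were pre-incubated 2 h with alginate microspheres containing phenobarbital/beta-naphthoflavone-induced male Sprague Dawley rat liver S9 or water, then medium was transferred to VM7Luc4E2 cells for 24 h luciferase readout; shift = S9-positive minus S9-negative normalized response.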

The nature of assay [9]: CCTE_Deisenroth_AIME_384WELL_CTox_Active: Cytotoxicity Assessment (CTOX) in CCTE's 384-well Estrogen Receptor Transactivation Assay with AIME metabolic competence (metabolism positive), Deisenroth Lab (AID 2284037; active = hit-call score of the fitted dose curve at least 0.9, where 1 is the maximum;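 also: chemicals first conditioned 2 h by alginate-bound induced rat liver S9 before cells; activity means signal loss indicating cell death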). Put shortly:
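Cytotoxicity in VM7Luc4E2 breast cells, 24 hour, measured as protease-substrate fluorescence loss, after 2-hour metabolic conditioning with induced rat hepatic S9 in alginate microspheres. Concentrations 0.002 - 200 uM, 10 points, bidirectional fitting.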

Assay [10] can be described thus: CCTE_Deisenroth_AIME_384WELL_CTox_Inactive: Cytotoxicity Assessment (CTOX) in CCTE's 384-well Estrogen Receptor Transactivation Assay without AIME metabolic competence (metabolism negative), Deisenroth Lab (AID 2284039; active = hit-call score of the fitted dose curve at least 0.9, where 1 is the maximum;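 also: cell viability via live-cell protease substrate cleaved to fluorescent probe; loss of fluorescence signal means loss of viability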). An outline of the steps: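 VM7Luc4E2 human breast cells received conditioned medium from a 2 h incubation of chemical with alginate-water microspheres (no S9), then were exposed 24 h. Viability was read as protease-substrate cleavage to a fluorescent probe; loss of signal was fitted bidirectionally over 0.002–200 uM.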

Several values for one entry are separate records, joined by “and”; a condition that tells them apart may be missing. Identical values can stand only once. Inconclusive results are not listed. More than one record can exist for a structure, and the calls need not agree. Activity calls are given as the source filed them. The calls were made as follows, unless noted: active = hit-call score of the fitted dose curve at least 0.9, where 1 is the maximum; inactive = score below 0.9.

Regarding `COP(=S)(OC)Oc1nc(Cl)c(Cl)cc1Cl`, the molecule was called inactive in assay [1], in assay [2], in assay [3], in [4], in [5] and in [6].

`CC1=C(C(=O)Nc2ccccc2)SCCO1`: the outcome in assay [7] and in assay [8] was inactive.

On to `CCON=C(CC)C1=C(O)CC(c2c(C)cc(C)cc2C)CC1=O` (stereo not given), for which the outcome in assay [9] and in assay [8] was inactive.

Turning to `C#CCOS(=O)OC1CCCCC1Oc1ccc(C(C)(C)C)cc1` (stereo not given), the AC50 in assay [9] was 18.6 µM (active). Also, the molecule was classed as inactive in assay [10] and in assay [8].

As for `C=CCC1=C(C)[C@@H](OC(=O)[C@@H]2[C@@H](C=C(C)C)C2(C)C)CC1=O`, the AC50 in assay [1] was 6.82 µM (active); in [3] it was 10 µM (active). The molecule was classed as inactive in assay [2], in assay [4], in assay [5] and in [6].

Take `CCNc1nc(Cl)nc(NC(C)C)n1`: the result in assay [9], in assay [7], in [1], in assay [8], in assay [2] and in assay [3] was inactive. The outcome in assay [4], in assay [5] and in assay [6] was inactive.

For the molecule `CCc1nn(C)c(C(=O)NCc2ccc(C(C)(C)C)cc2)c1Cl`, the AC50 in assay [9] was 1.82 µM (active). The molecule was called inactive in assay [10] and in [8].

On to `N#Cc1cc(Br)c(O)c(Br)c1`, for which the result in [9], in assay [10] and in assay [8] was inactive.

On to `Cc1ccc(-c2c(Cl)nc(C#N)n2S(=O)(=O)N(C)C)cc1`, for which the AC50 in assay [1] is 39 µM (active); in assay [2], 15.2 µM (active); in [3], 22.3 µM (active). In addition, the molecule was called inactive in assay [4], in assay [5] and in assay [6].

As for `Cc1c(F)c(F)c(COC(=O)C2C(/C=C(\Cl)C(F)(F)F)C2(C)C)c(F)c1F` (stereo not given), the molecule was classed as inactive in assay [7], in [10], in assay [8], in [4], in assay [5] and in assay [6]. The AC50 in assay [1] is 10 µM (active); in assay [2] it was 0.716 µM (active); in assay [3], 2.72 µM (active).

In the case of `CCCCNC(=O)n1c(NC(=O)OC)nc2ccccc21`, the AC50 in assay [1] and in assay [3] was 15 µM (active) throughout. The result in [2], in [4], in [5] and in assay [6] was inactive.

`COC(=O)N(OC)c1ccccc1COc1ccn(-c2ccc(Cl)cc2)n1`: the AC50 in assay [9] was 2.68 µM (active); in assay [10] it was 19.8 µM (active); in assay [1], 77 nM (active) and 13.7 nM (active); in assay [2] it was 0.0914 µM (active); in [3] it was 123 nM (active) and 13 nM (active); in assay [4], 269 nM (active) and 50 nM (active). Also, the AC50 in assay [5] was 0.129 µM (active); in assay [6], 264 nM (active) and 13.7 nM (active). Moreover, the call in assay [7], in [8], in assay [2] and in assay [5] was inactive.

Consider `COP(N)(=O)SC` (stereo not given), for which the result in assay [7], in [1], in assay [8], in assay [2], in assay [4] and in assay [5] was inactive. Moreover, the molecule was called inactive in assay [6]. Besides, the AC50 in [3] was 0.0901 µM (active).

On to `CC(Oc1ccc(Cl)cc1Cl)C(=O)O` (stereo not given), for which the outcome in assay [7] and in [8] was inactive.

Turning to `CCOc1cc(Oc2ccc(C(F)(F)F)cc2Cl)ccc1[N+](=O)[O-]`, the molecule was classed as inactive in [9], in assay [10] and in [8]. The AC50 was 4.91 µM (active) in assay [1]; 9.62 µM (active) in assay [2]; 5.27 µM (active) in assay [3]; 11.4 µM (active) in assay [4]; 6.99 µM (active) in assay [5]; 4.76 µM (active) in assay [6].

On to `COc1cnc(OC)n2nc(NS(=O)(=O)c3c(OCC(F)F)cccc3C(F)(F)F)nc12`, for which the call in assay [9] and in assay [10] was inactive. Further, the AC50 in assay [7] was 13.7 µM (active); in assay [8], 28 µM (active).
